The values below come from PubChem BioAssay (EPA / NIEHS).

Activity calls are given as the source filed them. Rule for the calls: active = hit-call score of the fitted dose curve at least 0.9, where 1 is the maximum; inactive = score below 0.9.

The term AC50 denotes the midpoint of the concentration-response curve, whichever way the signal moves.

The assay is described as follows: APR_HepG2_CellLoss_72hr: Apredica 72-hour HepG2 Assay for Cell Loss (AID 2282915). The conditions noted are these: high-content imaging. The protocol: APR_HepG2_72hr is a cell-based, multiplexed-readout assay that uses HepG2, a human liver cell line, with measurements taken at 72 hours after chemical dosing in a 384-well plate.APR_HepG2_CellLoss_72hr is one of 10 assay component(s) measured or calculated from the APR_HepG2_72hr assay. It is designed to make measurements of cell number, a form of viability reporter, as detected with fluorescence intensity signals by HCS Fluorescent Imaging technology.Data from the assay component APR_HepG2_CellLoss_72hr was analyzed into 1 assay endpoint. This assay endpoint, APR_HepG2_CellLoss_72hr, was analyzed with bidirectional fitting relative to DMSO as the negative control and baseline of activity. Using a type of viability reporter, measures of all nuclear dna for gain or loss-of-signal activity can be used to understand the viability at the cellular-level. Furthermore, this assay endpoint can be referred to as a secondary readout, because this assay has produced multiple assay endpoints where this one serves a viability function. To generalize the intended target to other relatable targets, this assay endpoint is annotated to the cell cycle intended target family, where the subfamily is proliferation.
Cells were treated with dimethyl sulfoxide (DMSO) as a solvent control at a final concentration of 0.5% v/v or with compounds in DMSO with a resulting final DMSO concentration of 0.5% v/v. Compound treatment was done at concentrations of 0.39, 0.78, 1.56, 3.12, 6.24, 12.5, 25, 50, 100, and 200 uM in duplicate on each plate. Cells were treated with compounds for 1, 24, or 72 hr. Carbonyl […] m-chloro-phenylhydrazone (CCCP) and taxol were used as positive controls for mitochondrial function and cytoskeletal stability, respectively; DMSO served as the negative control for this experiment. Cells were fixed by the direct addition of 50 uL formaldehyde in Hank's Balanced Salt Solution (HBSS) to a final concentration of 3.7%. After incubation in the fixation medium for 30 min at room temperature (293-298 K), cells were rinsed twice with HBSS and treated with cell permeabilization buffer (16 uL of 0.5% Triton X-100) for 10 min at room temperature (293-298 K) before labeling. For mitochondrial membrane potential and mitochondrial measurements, pre-fixed cells were incubated with 50 uL of MitoTracker Red CMXRos (Invitrogen) at a concentration of 250 nM for 30 min before fixation. In the remaining cases, post-fixed cells were labeled by incubation with a multiplexed mixture of primary antibodies in HBSS for 60 min at room temperature (293-298 K) to detect immunoreactivity of c-Jun (1:500), phospho-histone H3 (1:100), phospho-histone H2A.x (1:200), p53 (1:400), alpha-tubulin (1:200) and Hoechst 33342 (2 ug/mL). Cells were labeled for multiplexed imaging on two separate plates: a) Hoechst 33342, MitoTracker Red, phospho-histone H3, and alpha-tubulin, and b) Hoechst 33342, phospho-histone H2A.x, and c-Jun. A final rinse with HBSS (50 uL) was performed before analysis. The primary and secondary antibodies for the proteins were phospho-histone H3 (rabbit anti-phospho-histone H3 and FITC-donkey anti-rabbit IgG), phospho-histone H2A.x (mouse anti-phospho-histone H2A.x and FITC-donkey anti-mouse IgG), c-Jun (rabbit anti-phospho-c-Jun and Cy3-donkey anti-rabbit IgG), p53 (sheep anti-p53 and Cy5-donkey anti-sheep IgG), alpha-tubulin (mouse anti-alpha-tubulin and Cy5-donkey anti-mouse IgG). These antibodies are available as the CellCiphr HepG2 assay kit (Millipore).Digital images of each well were captured using a Cellomics ArrayScan VTI (Thermo Scientific Cellomics) (0.8 NA objective, 0.63x optical coupler, and XF-93 filter set) at 20x magnification. The images were acquired using the autofocus feature of the ArrayScan instrument, which entails the following steps. First, the camera focuses on channel 1 (Hoechst 33342), where nuclei are identified. Second, a Z offset of 1 um is used for capturing mitochondria (MitoTracker Red). […]
As to `CC(C)CCCCCCOC(=O)c1ccc(C(=O)OCCCCCCC(C)C)c(C(=O)OCCCCCCC(C)C)c1`, the compound was called inactive. For `Oc1ccc2c(c1)-c1ccccc1C2`, the half-maximal activity concentration (AC50) is 86.1 µM (active). For `CCCCCCCCCCCCc1ccccc1`, the result was inactive. For the compound `CCCCCCc1ccc(O)cc1O`, the AC50 was 71.5 µM (active). As to `CC/C(=C\C(=N/O)C(N)=O)C(C)[N+](=O)[O-]` (stereo not given), the compound was classed as inactive. In the case of `C1=CCCC=CCCC=CCC1`, the call was inactive. Consider `Nc1cccc(N)c1`, for which the compound was called inactive. As for `CC1=CC(=O)CC(C)(C)C1`, the compound was classed as inactive.

Turning to `CN(C)c1ccc(Cc2ccc(N(C)C)cc2)cc1`, the AC50 was 45.2 µM (active). In the case of `CC(=O)OC[C@H]1O[C@@](COC(C)=O)(O[C@H]2O[C@H](COC(C)=O)[C@@H](OC(C)=O)[C@H](OC(C)=O)[C@H]2OC(C)=O)[C@@H](OC(C)=O)[C@@H]1OC(C)=O`, the result was inactive. Regarding `CCCN(C1CCN(C(=O)C2CCNCC2)CC1)[C@@H]1CCc2ccc(OC)cc2C1`, the concentration at half-maximal activity (AC50) was 95 µM (active). In the case of `O=c1n(CC2CO2)c(=O)n(CC2CO2)c(=O)n1CC1CO1` (stereo not given), the AC50 was 10.7 µM (active).

`Fc1ccccc1[C@@H](F)COC1CCC(Nc2ncnc3[nH]ncc23)CC1` (stereo not given in full): the half-maximal activity concentration (AC50) was 59 µM (active). Consider `CC[C@H]1CC[C@H](NCc2cc3c(cc2OC)[C@H]2C[C@H]2C(=O)N3C)[C@H](c2ccccc2)N1`, for which the half-maximal activity concentration (AC50) is 72.5 µM (active). The same measure, in the same setting: under `O=C(O)c1cccc(N(Cc2cccnc2)c2ccc(OC(F)F)c(OC(F)F)c2)c1` stands 23.5 µM (active). In the case of `O=C(NS(=O)(=O)/C=C/c1ccccc1)c1ccc(F)cc1Cl`, the outcome was inactive. With `CCc1cc(SCc2sc(-c3ccc(C(F)(F)F)cc3)nc2CN2CCN(c3ccc(OC)cc3)CC2)ccc1OCC(=O)O`, the half-maximal activity concentration (AC50) was 39.5 µM (active). With `C[C@](N)(Cc1ccc(O)c(O)c1)C(=O)O`, the outcome was inactive. `CC[C@H]1OC(=O)[C@H](C)[C@@H](O[C@H]2C[C@@](C)(OC)[C@@H](O)[C@H](C)O2)[C@H](C)[C@@H](O[C@@H]2O[C@H](C)C[C@H](N(C)C)[C@H]2O)[C@](C)(O)C[C@@H](C)C(=O)[C@H](C)[C@@H](O)[C@]1(C)O`: the call was inactive. Consider `CCC(C)(C)C(=O)O[C@H]1C[C@@H](C)C=C2C=C[C@H](C)[C@H](CC[C@@H]3C[C@@H](O)CC(=O)O3)[C@H]21`, for which the AC50 is 26.8 µM (active). Consider `Cn1c(=O)c2c(ncn2C)n(C)c1=O`, for which the result was inactive.

For `CCNc1ccccc1`, the outcome was inactive.

On to `CC(O)CN(CCN(CC(C)O)CC(C)O)CC(C)O` (stereo not given), for which the compound was classed as inactive.

As to `CCn1nc(Cc2ccccc2)cc1C1CCN(C[C@H]2C[C@H](N(C)[C@@H](C(=O)O)C(C)C)C[C@@H]2c2cccc(F)c2)CC1`, the AC50 was 90.9 µM (active). `CCOC(=O)COc1ccc2c(c1)CC(NCC(O)c1cccc(Cl)c1)CC2` (stereo not given): the AC50 is 71.4 µM (active). As to `O=C1OC(=O)C2C3C=CC(C3)C12` (stereo not given), the result was inactive.

In the case of `CCOC(=O)c1ccc(C2CCC(NC[C@H](O)COc3ccc(O)c(NS(C)(=O)=O)c3)CC2)cc1` (stereo not given in full), the concentration at half-maximal activity (AC50) was 25 µM (active). On to `CCOCCOCCOCCO`, for which the outcome was inactive. As to `Cc1ccc(C)c(O)c1`, the compound was called inactive. The same measure, in the same setting: the value for `CC(C)=CCCC(C)=CC=O` was “inactive”. Regarding `CC(=O)c1ccc2c(c1)[C@H](NC(=O)c1ccc(F)cc1)[C@@H](O)C(C)(C)O2`, the compound was called inactive. Turning to `O=C(CCCCCCCCc1cccnc1)N1CCC(C=C(c2ccccc2)c2ccccc2)CC1`, the compound was classed as inactive. Turning to `O=c1[nH]c2ccc(S(=O)CCN3CCC(Cc4ccc(F)cc4)CC3)cc2o1` (stereo not given), the concentration at half-maximal activity (AC50) is 76.1 µM (active). Regarding `O=C(O)c1cc(N=Nc2ccc(S(=O)(=O)Nc3ccccn3)cc2)ccc1O`, the result was inactive. For `Cc1ccc(O)cc1`, the result was inactive.

`CNS(=O)(=O)c1cc(C(=O)N2CCC(CCN3C4CCC3CC(n3c(C)nc5ccccc53)C4)(c3cccc(F)c3)CC2)c(Cl)cc1F` (stereo not given): the AC50 was 24 µM (active). Take `COc1ccc(-n2nc(C(F)F)cc2-c2ccc(S(C)=O)cc2)cc1` (stereo not given): the AC50 is 72.8 µM (active). On to `C=CCCCCCCCCC(=O)O`, for which the call was inactive. With `CC(C)(O)c1coc(S(=O)(=O)NC(=O)Nc2c3c(cc4c2CCC4)CCC3)c1`, the compound was classed as inactive. Turning to `O=C(O)c1cccc(Oc2ccccc2)c1`, the compound was called inactive.
